In the antibiotic and cytotoxicity screens of Wong et al. (2023):
In all, about 39,000 compounds went through this assay and about 1,500 (3.8%) were called active. The list comes from a sample in which actives are over-represented; it also holds similar structures and randomly drawn compounds.

The molecules below were run on HSkMC (human skeletal muscle cells) (assay: cytotoxicity call (relative viability < 0.9)). Details: 10 µM.

Q: `COc1ccc(CN(C)C[C@H]2OCCCC[C@@H](C)Oc3ccc(NC(=O)c4ccccc4)cc3C(=O)N([C@H](C)CO)C[C@H]2C)cc1` was tested. Which cytotoxicity call did it give?
A: inactive

Q: How did the cytotoxicity call turn out when `C[C@H]1CN([C@@H](C)CO)C(=O)Cc2cc(NS(=O)(=O)c3ccc(F)cc3)ccc2O[C@@H]1CN(C)Cc1ccc(Oc2ccccc2)cc1` was run?
A: inactive

Q: `O=C(C[C@H]1C[C@@H]2c3cc(NC(=O)NC4CCCC4)ccc3O[C@@H]2[C@H](CO)O1)NCc1ccc(-c2ccccc2)cc1` was tested. Which cytotoxicity call did it give?
A: inactive

Q: Which cytotoxicity call does the source give for `C[C@@H]1CN([C@H](C)CO)C(=O)Cc2cc(NC(=O)CCN3CCOCC3)ccc2O[C@H]1CN(C)S(=O)(=O)c1ccc(Cl)cc1` here?
A: inactive

Q: Which cytotoxicity call does the source give for `C[C@@H]1CN([C@H](C)CO)C(=O)c2cc(NS(=O)(=O)c3ccc(Cl)cc3)ccc2O[C@H]1CN(C)Cc1ccc(Cl)c(Cl)c1` here?
A: inactive

Q: How did the cytotoxicity call turn out when `C[C@@H]1CN([C@@H](C)CO)C(=O)c2cc(NC(=O)NC3CCCCC3)ccc2O[C@H]1CN(C)Cc1ccc(Oc2ccccc2)cc1` was run?
A: active

Q: With `C[C@H]1CN([C@@H](C)CO)C(=O)Cc2cc(NC(=O)Nc3ccccc3)ccc2O[C@@H]1CN(C)Cc1ccc(Cl)c(Cl)c1` as the molecule, how does the cytotoxicity call read?
A: active

Q: With `C[C@@H]1CCCCO[C@H](CN(C)CC2CC2)[C@@H](C)CN([C@H](C)CO)C(=O)c2cc(NS(=O)(=O)c3ccc(Cl)cc3)ccc2O1` as the molecule, how does the cytotoxicity call read?
A: inactive

Q: How did the cytotoxicity call turn out when `C[C@@H]1CCCCO[C@@H](CN(C)CC2CCCCC2)[C@@H](C)CN([C@H](C)CO)C(=O)c2cc(NC(=O)Nc3ccc(F)cc3)ccc2O1` was run?
A: inactive

Q: With `Cc1ccc(-c2ccc3c(c2)O[C@@H](CN(C)C(=O)Nc2ccc(C(F)(F)F)cc2)[C@H](C)CN([C@H](C)CO)S3(=O)=O)cc1` as the molecule, how does the cytotoxicity call read?
A: active

Q: For `C[C@H](CO)N1C[C@H](C)[C@@H](CN(C)Cc2ccc(C(F)(F)F)cc2)Oc2ccc(NC(=O)Nc3ccc4c(c3)OCO4)cc2CC1=O`, which cytotoxicity call is on record?
A: active

Q: `COc1ccc(NC(=O)N(C)C[C@H]2OCc3cnnn3CCCC(=O)N([C@H](C)CO)C[C@@H]2C)c(OC)c1` was tested. Which cytotoxicity call did it give?
A: inactive

Q: `C[C@@H]1CCCCO[C@@H](CN(C)Cc2ccc(C(F)(F)F)cc2)[C@H](C)CN([C@@H](C)CO)C(=O)c2cc(NC(=O)Nc3ccc(F)cc3)ccc2O1` was tested. Which cytotoxicity call did it give?
A: inactive

Q: With `C[C@@H]1CCCCO[C@H](CN(C)Cc2ccc(Cl)c(Cl)c2)[C@@H](C)CN([C@@H](C)CO)C(=O)c2cc(NS(=O)(=O)c3ccc(Cl)cc3)ccc2O1` as the molecule, how does the cytotoxicity call read?
A: active

Q: With `COc1ccc(S(=O)(=O)N(C)C[C@H]2Oc3c(NC(=O)Nc4c(C)noc4C)cccc3C(=O)N([C@@H](C)CO)C[C@@H]2C)cc1` as the molecule, how does the cytotoxicity call read?
A: inactive

Q: Which cytotoxicity call does the source give for `C[C@H](CO)N1C[C@H](C)[C@H](CN(C)Cc2ccc(Oc3ccccc3)cc2)Oc2c(NC(=O)Nc3ccc(C(F)(F)F)cc3)cccc2C1=O` here?
A: active

Q: Which cytotoxicity call does the source give for `COc1cccc(C#Cc2cnc3c(c2)C(=O)N([C@H](C)CO)C[C@@H](C)[C@H](CN(C)C(=O)C2CCOCC2)O3)c1` here?
A: inactive

Q: Which cytotoxicity call does the source give for `C[C@@H]1CN([C@H](C)CO)C(=O)c2c(c3ccccc3n2C)-c2ccccc2CO[C@H]1CN(C)C(=O)Nc1cccc(C(F)(F)F)c1` here?
A: inactive

Q: For `CC[C@H](C)[C@@H]([C@@H](CC(=O)N1CCC[C@H]1[C@H](OC)[C@@H](C)C(=O)N[C@@H](Cc1ccccc1)c1nccs1)OC)N(C)C(=O)[C@@H](NC(=O)[C@H](C(C)C)N(C)C)C(C)C`, which cytotoxicity call is on record?
A: active

Q: For `C[C@@H]1CN([C@@H](C)CO)C(=O)c2cc(NC(=O)Nc3cccc4ccccc34)ccc2O[C@@H](C)CCCCO[C@H]1CN(C)CC1CCCCC1`, which cytotoxicity call is on record?
A: active

Q: `C=C(C)C1CCC2(C(=O)O)CCC3(C)C(CCC4C5(C)CCC(O)C(C)(C)C5CCC43C)C12` (stereo unspecified) was tested. Which cytotoxicity call did it give?
A: inactive

Q: `C=CCC[C@H](Cc1ccc(F)cc1)C(=O)OC[C@H](Cc1c[nH]c2ccccc12)NC(=O)[C@H](CC=C)CC(=O)N[C@@H](CO)Cc1ccccc1` was tested. Which cytotoxicity call did it give?
A: inactive

Q: For `C=CCOC(=O)[C@@H]1[C@@H]2C=C[C@@]3(O2)[C@@H]1C(=O)N(CCCCCCO)[C@H]3C(=O)N(CC=C)Cc1ccccc1`, which cytotoxicity call is on record?
A: active

Q: For `COc1ccc(C#Cc2ccc([C@@H]3[C@H]4CN(S(=O)(=O)c5cn(C)cn5)CCCCN4[C@H]3CO)cc2)cc1`, which cytotoxicity call is on record?
A: inactive

Q: `CC(C)(C)[S@](=O)N1Cc2cc(C(=O)NCCc3ccncc3)nc(-c3cccc(-c4ccccc4)c3)c2[C@@H]1CCO` was tested. Which cytotoxicity call did it give?
A: inactive

Q: `COc1ccc(S(=O)(=O)Nc2ccc3c(c2)C(=O)N([C@H](C)CO)C[C@@H](C)[C@@H](CN(C)Cc2ccc(Oc4ccccc4)cc2)O3)cc1` was tested. Which cytotoxicity call did it give?
A: inactive

Q: How did the cytotoxicity call turn out when `CC(C)NC(=O)Nc1cccc2c1O[C@H](CN(C)S(=O)(=O)c1ccccc1)[C@H](C)CN([C@H](C)CO)C2=O` was run?
A: inactive

Q: How did the cytotoxicity call turn out when `Cc1noc(C)c1S(=O)(=O)N(C)C[C@H]1OCCCC[C@@H](C)Oc2ccc(NC(=O)Nc3ccccc3)cc2C(=O)N([C@@H](C)CO)C[C@@H]1C` was run?
A: inactive

Q: Which cytotoxicity call does the source give for `Cc1ccc(S(=O)(=O)Nc2ccc3c(c2)CC(=O)N([C@H](C)CO)C[C@H](C)[C@@H](CN(C)Cc2ccc(C(F)(F)F)cc2)O3)cc1` here?
A: inactive

Q: `O=C(C[C@H]1C[C@@H]2c3cc(NC(=O)Nc4ccccc4F)ccc3O[C@@H]2[C@H](CO)O1)NCc1ccc(Oc2ccccc2)cc1` was tested. Which cytotoxicity call did it give?
A: active

Q: How did the cytotoxicity call turn out when `C[C@H](O)C#Cc1cnc2c(c1)C(=O)N([C@H](C)CO)C[C@@H](C)[C@@H](CN(C)C(=O)CN1CCOCC1)O2` was run?
A: inactive

Q: How did the cytotoxicity call turn out when `C[C@H]1CN([C@@H](C)CO)C(=O)c2cc(Br)cnc2O[C@@H]1CN(C)S(C)(=O)=O` was run?
A: inactive

Q: `C[C@@H]1CN([C@H](C)CO)C(=O)c2cc(NC(=O)Nc3ccc(C(F)(F)F)cc3)ccc2O[C@@H]1CN(C)Cc1ccc(-c2ccccc2)cc1` was tested. Which cytotoxicity call did it give?
A: active

Q: `C[C@H]1CN([C@@H](C)CO)C(=O)c2cc(NC(=O)NC3CCCCC3)ccc2O[C@H]1CN(C)S(=O)(=O)c1cn(C)cn1` was tested. Which cytotoxicity call did it give?
A: inactive

Q: How did the cytotoxicity call turn out when `C=C(C)C(=O)N1CCC=CC1=O` was run?
A: active

Q: `COC(=O)[C@@]12CC[C@@H](C)[C@@H](C)[C@@H]1C1=CC[C@H]3[C@@]4(C)CC[C@@H](OC(C)=O)C(C)(C)[C@@H]4CC[C@@]3(C)[C@@]1(C)CC2` was tested. Which cytotoxicity call did it give?
A: inactive

Q: Which cytotoxicity call does the source give for `COc1ccc(CN(C)C[C@@H]2Oc3ccc(NC(=O)Nc4ccc(C(F)(F)F)cc4)cc3CC(=O)N([C@H](C)CO)C[C@H]2C)cc1` here?
A: inactive

Q: Which cytotoxicity call does the source give for `COCC#Cc1cnc2c(c1)C(=O)N([C@@H](C)CO)C[C@@H](C)[C@@H](CN(C)C(=O)CN1CCOCC1)O2` here?
A: inactive

Q: `C[C@H](CO)N1C[C@H](C)[C@@H](CN(C)C(=O)Nc2cccc3ccccc23)OCCCC[C@H](C)Oc2ccc(NC(=O)C3CCCCC3)cc2C1=O` was tested. Which cytotoxicity call did it give?
A: inactive

Q: `CCCn1c(=O)[nH]c(=O)c2[nH]cnc21` was tested. Which cytotoxicity call did it give?
A: inactive

Q: `COC(=O)[C@@H](Cc1ccccc1)N[C@H](/C=C/C1CC1)[C@@H](O)CCn1cc(-c2ccc(C(=O)NO)cc2)nn1` was tested. Which cytotoxicity call did it give?
A: inactive

Q: How did the cytotoxicity call turn out when `C[C@@H]1CN([C@H](C)CO)C(=O)c2c(c3ccccc3n2C)-c2ccccc2CO[C@H]1CN(C)C(=O)Nc1cccc(Cl)c1Cl` was run?
A: inactive

Q: For `C[C@H]1CN([C@@H](C)CO)C(=O)Cc2cc(NC(=O)Cc3cn(C)c4ccccc34)ccc2O[C@H]1CN(C)C(=O)Nc1cccc2ccccc12`, which cytotoxicity call is on record?
A: inactive

Q: `C[C@@H]1CN([C@@H](C)CO)C(=O)c2cccc(NS(=O)(=O)c3ccc(F)cc3)c2O[C@@H]1CN(C)C(=O)Nc1ccc(C(F)(F)F)cc1` was tested. Which cytotoxicity call did it give?
A: inactive

Q: For `Cc1ccc(S(=O)(=O)Nc2ccc3c(c2)C(=O)N([C@H](C)CO)C[C@H](C)[C@@H](CN(C)C(=O)Nc2c(C)noc2C)OCCCC[C@H](C)O3)cc1`, which cytotoxicity call is on record?
A: inactive

Q: How did the cytotoxicity call turn out when `COc1ccc(CN(C)C[C@@H]2Oc3ccc(NC(=O)Nc4cccc5ccccc45)cc3CC(=O)N([C@H](C)CO)C[C@H]2C)cc1` was run?
A: inactive

Q: `C[C@H]1CN([C@@H](C)CO)C(=O)Cc2cc(NC(=O)Nc3ccccc3)ccc2O[C@@H]1CN(C)C(=O)Nc1cccc2ccccc12` was tested. Which cytotoxicity call did it give?
A: inactive

Q: Which cytotoxicity call does the source give for `C[C@@H]1CN([C@H](C)CO)C(=O)c2cc(NC(=O)NC3CCCCC3)ccc2O[C@@H](C)CCCCO[C@@H]1CN(C)CC1CCCCC1` here?
A: inactive

Q: With `C[C@H](CO)N1C[C@H](C)[C@@H](CN(C)Cc2ccc(Cl)c(Cl)c2)Oc2ccc(NS(=O)(=O)c3ccccc3)cc2CC1=O` as the molecule, how does the cytotoxicity call read?
A: inactive

Q: With `COc1cccc(CNC(=O)c2cc3c(c(-c4cccc(-c5cccc(C#N)c5)c4)n2)[C@@H](CCO)N([S@](=O)C(C)(C)C)C3)c1` as the molecule, how does the cytotoxicity call read?
A: inactive

Q: For `C[C@@H]1CN([C@H](C)CO)C(=O)c2cc(NC(=O)Nc3ccc(F)cc3)ccc2O[C@H]1CN(C)C(=O)Nc1ccc(C(F)(F)F)cc1`, which cytotoxicity call is on record?
A: inactive

Q: For `CC(C)C(N)C(=O)O` (stereo unspecified), which cytotoxicity call is on record?
A: inactive

Q: For `CC(C)NC(=O)N(C)C[C@H]1Oc2c(NS(=O)(=O)c3ccc(Cl)cc3)cccc2C(=O)N([C@@H](C)CO)C[C@H]1C`, which cytotoxicity call is on record?
A: inactive

Q: Which cytotoxicity call does the source give for `Cc1ccc(S(=O)(=O)Nc2ccc3c(c2)C(=O)N([C@H](C)CO)C[C@@H](C)[C@H](CN(C)CC2CCCCC2)OCCCC[C@@H](C)O3)cc1` here?
A: inactive

Q: Which cytotoxicity call does the source give for `COc1ccccc1C#Cc1cnc2c(c1)C(=O)N([C@H](C)CO)C[C@@H](C)[C@@H](CN(C)S(=O)(=O)c1cn(C)cn1)O2` here?
A: inactive

Q: For `C[C@@H]1CN([C@H](C)CO)C(=O)Cc2cc(NS(=O)(=O)c3ccccc3)ccc2O[C@@H]1CN(C)Cc1ccc2c(c1)OCO2`, which cytotoxicity call is on record?
A: inactive

Q: Which cytotoxicity call does the source give for `O=C1O[C@@H](c2ccccc2)[C@@H](c2ccccc2)N2[C@@H](c3ccccc3OCCO)[C@]3(C(=O)Nc4ccc(C#CC5=CCCCC5)cc43)[C@@H](C(=O)O)[C@H]12` here?
A: inactive

Q: How did the cytotoxicity call turn out when `C[C@H]1CN([C@@H](C)CO)C(=O)c2cc(NS(=O)(=O)c3ccc(F)cc3)ccc2O[C@H]1CN(C)Cc1ccc(Cl)c(Cl)c1` was run?
A: inactive

Q: For `COc1cccc(S(=O)(=O)N(C)C[C@@H]2Oc3ncc(-c4cccc(F)c4)cc3C(=O)N([C@H](C)CO)C[C@@H]2C)c1`, which cytotoxicity call is on record?
A: inactive

Q: For `O=C(CS)NCCCCCNC(=O)[C@@H]1C[C@@H]2C(=O)N[C@@H](Cc3ccccc3)C(=O)N2[C@@H]1c1ccc(O)cc1`, which cytotoxicity call is on record?
A: inactive

Q: Which cytotoxicity call does the source give for `C[C@H](CO)N1C[C@H](C)[C@@H](CN(C)Cc2ccc(F)cc2)Oc2cc(C#CC3CC3)ccc2S1(=O)=O` here?
A: inactive

Q: How did the cytotoxicity call turn out when `Cc1c(C)c2ccc(O[C@@H]3O[C@H](CO)[C@H](O)[C@H](O)[C@H]3O)cc2oc1=O` was run?
A: inactive
